Drawing on the antibiotic and cytotoxicity screens of Wong et al. (2023), this text covers growth inhibition call for 70 compounds.

Out of some 39,000 compounds screened, about 500 (1.3%) were called active. The sample as a whole holds a higher share of actives than the screen did.

The subject of the assay is S. aureus RN4220. Put plainly: growth inhibition call (relative growth <= 0.2). As to conditions: 50 µM.
On to `C[C@H]1CN([C@@H](C)CO)C(=O)c2cc(NS(C)(=O)=O)ccc2O[C@H]1CN(C)C(=O)NC1CCCCC1`, for which the growth inhibition call was “inactive”.
As to `C[C@@H]1CN([C@H](C)CO)C(=O)c2cccc(NC(=O)Nc3ccc(F)cc3)c2O[C@H]1CN(C)Cc1ccc(Oc2ccccc2)cc1`, the growth inhibition call was “inactive”.
As to `COc1ccc2c3c([nH]c2c1)[C@H](CO)N(Cc1ccc(cc1)Cl)C[C@]13CN(CCc2ccccc2)C1`, the growth inhibition call is “active”.
For `C[C@H]1CN([C@@H](C)CO)C(=O)c2cc(Br)cnc2O[C@H]1CN(C)S(=O)(=O)c1ccccc1F` the value was “inactive”; for `O=C(C[C@@H]1CC[C@H]2[C@@H](COC[C@H](O)CN2S(=O)(=O)c2ccc(Cl)cc2)O1)NCC1CCCCC1`, “inactive”; for `CCCc1c(SCCCOc2ccc(C(C)=O)c(OCCCC(=O)O)c2CCC)ccc(C(C)=O)c1O`, “active”.
For `C[C@@H]1CCCCO[C@@H](CN(C)C(=O)Nc2ccccc2)[C@@H](C)CN([C@@H](C)CO)C(=O)c2cc(NC(=O)Nc3ccc(C(F)(F)F)cc3)ccc2O1` the value was “inactive”; for `Cc1cccnc1[C@H](c1ccc(F)cc1)N(C)C(=O)C1CCN(CCn2cnc3c2c(=O)n(C)c(=O)n3C)CC1`, “inactive”; for `O=C(/C=C/c1cccc(-c2cn(CC(=O)N3CCC4(CC3)C(=O)NCN4c3ccccc3)nn2)c1)NO`, “inactive”.
To `Cc1oc(=O)oc1CN1CCN(c2cc3c(cc2F)c(=O)c(C(=O)O)c2n3C(C)S2)CC1` (stereo not given) belongs “active”.
In the case of `Cc1ccc(NC(=O)c2ccc(CN3CC[C@H](N(C)C)C3)c(C(F)(F)F)c2)cc1Nc1nccc(-c2cncnc2)n1`, the growth inhibition call was “inactive”.
Regarding `COc1ccc(S(=O)(=O)Nc2ccc3c(c2)C(=O)N([C@@H](C)CO)C[C@H](C)[C@H](CN(C)C(=O)Nc2ccccc2)OCCCC[C@H](C)O3)cc1`, the growth inhibition call is “inactive”.
To `Cc1ccc(CNS(=O)(=O)N(C)C)cc1` belongs “inactive”; to `Cc1ccc(C)c(Cc2cc(Cl)ccc2Cl)c1`, “inactive”.
For `Cc1ccc(CN)cc1Cl` the value was “inactive”.
In the case of `C[C@@H]1CN([C@H](C)CO)C(=O)c2cc(C#Cc3ccccc3F)cnc2O[C@H]1CN(C)S(=O)(=O)c1ccccc1`, the growth inhibition call was “inactive”.
To `O=C(Nc1ccc(-c2nc3ccc(NC(=O)c4ccc(Cl)cc4)cc3[nH]2)cc1)c1ccc(Cl)cc1` belongs “inactive”.
For `COCC#Cc1ccc2c(c1)O[C@@H](CN(C)C(=O)c1ccccc1)[C@@H](C)CN([C@@H](C)CO)S2(=O)=O` the value was “inactive”.
To `CN[C@@H]1[C@H](O[C@H]2[C@H](O[C@H]3[C@H](O)[C@@H](O)[C@H](NC(=N)N)[C@@H](O)[C@@H]3NC(=N)N)O[C@@H](C)[C@]2(O)C=O)O[C@@H](CO)[C@H](O)[C@H]1O` belongs “inactive”; to `CCCC#Cc1ccc2c(c1)O[C@H](CN(C)Cc1ccc3c(c1)OCO3)[C@H](C)CN([C@@H](C)CO)S2(=O)=O`, “inactive”; to `COc1cc(CN2CCC(C(=O)N[C@@H](c3ccc(-c4ccccc4)cc3)c3cnccn3)CC2)cc(OC)c1`, “inactive”.
Consider `C[C@H](CO)N1C[C@H](C)[C@H](CN(C)S(=O)(=O)c2ccc(Cl)cc2)Oc2c(NC(=O)C3CCOCC3)cccc2C1=O`, for which the growth inhibition call is “inactive”.
For `C[C@@H]1CN([C@H](C)CO)C(=O)c2cccc(NC(=O)Nc3ccc(C(F)(F)F)cc3)c2O[C@@H]1CN(C)C(=O)Nc1ccc(F)cc1` the value was “active”; for `CCCCCCCCC=CCCCCCCCC(=O)[O-].[NH3+]CCO`, “inactive”.
Turning to `C=CC[C@@H](CC(=O)N(CCO)Cc1ccccc1)C(=O)NCCOC(=O)[C@@H](CC=C)CC(=O)OC(C)(C)C`, the growth inhibition call is “inactive”.
To `COCC#Cc1ccc2c(c1)O[C@H](CN(C)C(=O)c1ccccc1F)[C@@H](C)CN([C@@H](C)CO)S2(=O)=O` belongs “inactive”; to `C[C@@H]1CN([C@@H](C)CO)C(=O)c2cc(NC(=O)Nc3ccc(C(F)(F)F)cc3)ccc2O[C@@H](C)CCCCO[C@H]1CN(C)Cc1ccc(C(=O)O)cc1`, “inactive”; to `C[C@H]1N(c2cnn(C)c2)C(=O)COC12CCN(S(C)(=O)=O)CC2`, “inactive”.
For `C[C@H](CO)N1C[C@H](C)[C@H](CN(C)Cc2ccc(-c3ccccc3)cc2)Oc2c(NC(=O)C3CC3)cccc2C1=O` the value was “inactive”; for `CCCNC(=O)c1cc2c(c(-c3cccc(-c4ccc(F)cc4)c3)n1)[C@H](CCO)N([S@@](=O)C(C)(C)C)C2`, “inactive”; for `CN1C(=O)c2cc(NC(=O)C3CCC3)ccc2OC[C@H]2O[C@H](CC(=O)NCCc3ccncc3)CC[C@H]21`, “inactive”.
On to `CO[C@H](CN(C)S(=O)(=O)c1cn(C)cn1)[C@H](C)CN(C(=O)Nc1ccc(C(F)(F)F)cc1)[C@H](C)CO`, for which the growth inhibition call is “active”.
To `O=C1CCC(c2ccc(O)cc2)CC1` belongs “inactive”; to `Cc1cccc(N2C[C@@H](CN)OC2=O)c1`, “inactive”.
For `N#CC(c1ccc(Cl)cc1)c1c(Cl)cc(-n2ncc(=O)[nH]c2=O)cc1Cl` (stereo not given) the value was “active”; for `CCCN(CCC)[NH2+][O-]`, “inactive”.
As to `CN1C(=O)c2cc(NS(C)(=O)=O)ccc2OC[C@H]2O[C@H](CC(=O)N3CCOCC3)CC[C@H]21`, the growth inhibition call was “inactive”.
To `CO[C@H](CN(C)C(=O)Nc1ccc(C(F)(F)F)cc1)[C@H](C)CN(Cc1ccccc1Cl)[C@@H](C)CO` belongs “inactive”; to `Cn1cnc(CCNC(=O)C[C@H]2CC[C@H]3[C@@H](COC[C@H](O)CN3C(=O)Nc3ccc(C(F)(F)F)cc3)O2)c1`, “inactive”.
To `C[C@@H]1CN([C@@H](C)CO)C(=O)CCCn2cc(nn2)CO[C@H]1CN(C)C(=O)C1CC1` belongs “inactive”; to `O=C(c1ccccc1F)N1CCNCC1`, “inactive”; to `CC(C)NC(=O)N(C)C[C@@H]1Oc2ccc(NC(=O)Cc3ccccc3)cc2CC(=O)N([C@H](C)CO)C[C@@H]1C`, “inactive”.
To `CC(C)(C)C1CCC(OC[C@@H](O)CN2CCC(CN3C(=O)c4cccc5cccc(c45)C3=O)CC2)CC1` (stereo not given in full) belongs “active”.
On to `Cc1ccc2nc([C@H](N)C(C)C)[nH]c2c1`, for which the growth inhibition call is “inactive”.
For `COC(=O)/C=C/c1cn([C@H]2OC[C@@H](CO)[C@@H]2O)c(=O)[nH]c1=O` the value was “inactive”; for `C[C@H]1CN([C@@H](C)CO)S(=O)(=O)c2ccc(Br)cc2O[C@H]1CN(C)S(=O)(=O)c1ccccc1`, “inactive”; for `N=C(N)c1ccc(C(N)=O)cc1`, “inactive”.
For the compound `CC(C)NC(=O)N(C)C[C@H]1OCCCC[C@H](C)Oc2ccc(NC(=O)Nc3ccccc3)cc2C(=O)N([C@@H](C)CO)C[C@H]1C`, the growth inhibition call is “inactive”.
To `O=C(NCCO)c1nc(NCCO)c2ccccc2n1` belongs “inactive”.
To `C[C@H]1CN([C@@H](C)CO)S(=O)(=O)c2ccc(C#Cc3ccccc3)cc2O[C@H]1CN(C)C(=O)CN(C)C` belongs “active”.
For `COCC(=O)N1C[C@H](C)[C@H](OC)CN(C)C(=O)c2ccc(NC(=O)Nc3cccc(F)c3)cc2OC[C@H]1C` the value was “inactive”; for `C(=N\C1CCCCCCCCCCC1)/c1ccco1`, “inactive”; for `O=C(C[C@@H]1CC[C@@H]2[C@H](COC[C@H](O)CN2C(=O)Nc2cccc(Cl)c2)O1)NCc1ccccc1F`, “inactive”.
In the case of `Cc1noc(C)c1S(=O)(=O)Nc1ccc2c(c1)C(=O)N([C@@H](C)CO)C[C@H](C)[C@H](CN(C)Cc1ccccc1)OCCCC[C@@H](C)O2`, the growth inhibition call is “inactive”.
To `CCCCCCCCCCCCCCCC(=O)O[C@@H]1[C@@H](O)[C@@H](O)[C@@H]([C@H](NC(=O)[C@@H]2C[C@@H](CCC)CN2C)[C@H](C)Cl)O[C@@H]1SC` belongs “inactive”; to `CO[C@H](CN(C)C(=O)c1ccccc1F)[C@@H](C)CN([C@@H](C)CO)S(=O)(=O)c1ccc(Cl)cc1`, “inactive”; to `CO[C@H]1CN(C)C(=O)c2cc(NS(=O)(=O)CC(F)(F)F)ccc2OC[C@@H](C)N(C(=O)NC(C)C)C[C@H]1C`, “inactive”.
For the compound `COc1cc(C(=O)NS(=O)(=O)c2ccccc2C)ccc1Cc1cn(C)c2ccc(NC(=O)OC3CCCC3)cc12`, the growth inhibition call is “active”.
To `COc1cccc(-c2cnc3c(c2)C(=O)N([C@H](C)CO)C[C@H](C)[C@H](CN(C)S(=O)(=O)c2cn(C)cn2)O3)c1` belongs “inactive”.
To `C[C@@H]1CN([C@H](C)CO)C(=O)c2cc(NC(=O)C3CCCCC3)ccc2O[C@@H](C)CCCCO[C@@H]1CN(C)Cc1ccc2c(c1)OCO2` belongs “inactive”.
With `C[C@H](CO)N1C[C@H](C)[C@H](CN(C)C(=O)Nc2cccc(C(F)(F)F)c2)OCc2cnnn2CCCC1=O`, the growth inhibition call was “active”.
To `CN(C)CC#Cc1ccc([C@H]2[C@@H](CO)N3CCCCN(C(=O)CN(C)C)C[C@@H]23)cc1` belongs “inactive”.
For `COc1ncc(-c2ccc3c(Nc4cc(Oc5cc(F)cc(F)c5)cc(C(=O)O)c4)c(S(=O)(=O)NC4CC4)cnc3c2)c(OC)n1` the value was “active”.
As for `CC1(C)SC2C(NC(=O)COc3ccccc3)C(=O)N2C1C(=O)[O-].[K+]` (stereo not given), the growth inhibition call was “active”.
Consider `O=C(C[C@@H]1CC[C@@H]2[C@H](COC[C@H](O)CN2C(=O)Nc2cc(Cl)cc(Cl)c2)O1)N1CCOCC1`, for which the growth inhibition call was “active”.
For `Oc1ccc(C=Cc2cc(O)cc(O)c2)cc1`, the growth inhibition call is “inactive”.
Turning to `O=c1[nH]c(=O)c2ccccc2[nH]1`, the growth inhibition call was “inactive”.
Turning to `CC(=O)[C@]1(N)Cc2c(O)c3c(c(O)c2[C@@H](O[C@H]2C[C@H](O)[C@H](O)CO2)C1)C(=O)c1ccccc1C3=O`, the growth inhibition call was “inactive”.
To `CCO[C@@H]1OC(C(=O)N2CCOCC2)=C[C@H](C2CC2)[C@H]1CCCOC(=O)NCCCCCC(=O)NO` belongs “inactive”; to `Cc1ccccc1C(OCCN(C)C)c1ccccc1.O=C(O)CC(O)(CC(=O)O)C(=O)O` (stereo not given), “inactive”.
